CBX7 AlphaScr – inhibitors of human CBX7 binding to H3K27me3 peptide; AlphaScreen His6-CBX7 / biotin-H3K27me3 peptide binding; active compounds read low; 66,000 compounds, 1.1% hits; normalised signal (fraction of DMSO) (no concentration beside the values); AID 1224903; O95931; in the data active = normalised signal below about 0.5
Target sequence (O95931 whole entry, looked up): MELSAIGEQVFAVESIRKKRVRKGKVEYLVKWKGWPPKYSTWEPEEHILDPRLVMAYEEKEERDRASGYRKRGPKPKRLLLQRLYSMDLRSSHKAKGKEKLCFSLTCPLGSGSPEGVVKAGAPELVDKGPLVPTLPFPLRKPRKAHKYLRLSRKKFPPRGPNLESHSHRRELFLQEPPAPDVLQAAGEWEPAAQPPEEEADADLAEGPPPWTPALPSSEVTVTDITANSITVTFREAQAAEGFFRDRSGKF
Numbers without * were called inactive. Only a selection was taken, and hits are over-represented in it overall.

SMILES	CBX7 AlphaScr
CC(=O)Nc1ccc(Nc2nc(-c3sc(NC(=O)c4ccccc4)nc3C)cs2)cc1	1
CCC(=C(c1ccc(OC)cc1)c1ccc(OC)cc1)c1cn(CCCN(C)C)c2ccccc12	0.27*
CCc1ccc(NC(=O)Cc2c(C(=O)O)[nH]c3ccc(Cl)cc23)cc1	1.1
CCc1nnc(NC(=O)c2ccc(S(=O)(=O)N(CCC#N)CCC#N)cc2)o1	0.056*
Cc1ccc(C)c(-n2nnnc2SCc2ccccc2Br)c1	0.82
O=C(c1cc2c(s1)-c1ccccc1OC2)N1CCN(c2cccc(C(F)(F)F)c2)CC1	1.1
COc1ccc(NC(=O)CCCS(=O)(=O)c2nc(-c3cccs3)cc(C(F)(F)F)n2)cc1	0.97
CC(C)CCNC(=O)c1ccc2c(c1)N(Cc1ccc(Cl)cc1)C(=O)c1ccccc1S2	0.96
CCCCn1cnc2cc(NCc3cccc(Br)c3)ccc21	0.25*
COC(=O)c1ccc(Nc2nc(N3CCN(C)CC3)c3ccccc3n2)cc1	1
O=S(=O)(Nc1nccs1)c1ccc(Nc2nnc(-c3ccc(Cl)cc3)c3ccccc23)cc1	0.23*
Cc1ccc2c(c1)NC(=O)C(CC(=O)Nc1ccccc1C)O2 (configuration not stated)	1.1
CCOc1ccc(NC(=O)NCCN2CCN(c3cccc(Cl)c3)CC2)cc1	1
Cc1ccc2cc(CCNC(=O)COc3ccccc3)c(=O)[nH]c2c1	0.9
Cc1cc(C)c(NC(=O)c2cnn(-c3ccc(C)c(C)c3)c2C2CCNCC2)c(C)c1	0.9
CCCCN(CCCC)S(=O)(=O)c1ccc(C(=O)Nc2nnc(C)o2)cc1	0.0047*
COc1ccc(C2Nc3ccc4ncccc4c3C3=C2C(=O)CCC3)c(OC)c1 (configuration not stated)	1.1
CCOc1ccc(S(=O)(=O)NCCc2c(C)[nH]c3c(C)cccc23)cc1	0.89
O=C(O)c1ccc(-c2nc(-c3cccc(Cl)c3)c(-c3ccccc3)[nH]2)cc1	0.72
C=CCN1C(=O)c2ccccc2Sc2ccc(C(=O)NCc3ccccn3)cc21	0.97
COc1ccc2nc(NC(=O)CSc3nc4ccccc4s3)sc2c1	1
Cc1cccc(C)c1Nc1c(-c2ccccn2)nc2ccc(Cl)cn12	0.54
NC(=O)c1oc2ccccc2c1NC(=O)c1ccc(S(=O)(=O)N2CCCCC2)cc1	1
COC(=O)c1ccc(C(=O)NCCc2c(C)[nH]c3ccc(OC)cc23)cc1	0.95
CCN(CCCNC(=O)CC(C(=O)N1CCc2ccccc21)n1ccnc1)c1cccc(C)c1 (configuration not stated)	0.23*
CCCCN(CCCC)S(=O)(=O)c1ccc(C(=O)Nc2nc3c(s2)COc2ccccc2-3)cc1	0.96
COc1ccc(N2CCN(C(c3cccs3)C(C)NC(=O)c3cccc(F)c3)CC2)cc1 (configuration not stated)	0.92
C=CCN(CC=C)S(=O)(=O)c1ccc(C(=O)Nc2nnc(-c3cc(OC)cc(OC)c3)o2)cc1	0.94
CCOC(=O)c1cnc2ccc(OC)cc2c1Nc1ccc(C)cc1	0.99
COc1ccc(OC)c(NC(=O)c2c(NCc3cccnc3)sc3c2CCC(C)C3)c1 (configuration not stated)	0.65

Source: PubChem BioAssay
